# Experimental data as given in the supplement of paper PMC4100887.
# Structures can show the parent of a compound that is named as a salt. ± gives the standard deviation of the averaged measurements.
# Key:
# IMR-90 = assay: relative cell viability (ATPlite) vs untreated control (fraction); higher = less toxic; details: 1 µM; 72 h
# K562 [1] = assay: as above; details: 1 µM; 72 h
# K562 [2] = assay: relative cell viability (ATPlite) vs untreated control, with imatinib (fraction); higher = less toxic; details: 1 µM; 72 h; imatinib 0.125 µM
SMILES,relative cell viability (IMR-90),relative cell viability (K562 [1]),relative cell viability (K562 [2])
"O=C(O)C=Cc1cc(Br)c(Br)c(Br)c1Br [Casein Kinase II Inhibitor III, TBCA]",0.889 ± 0.14,0.988 ± 0.082,0.836 ± 0.044
Oc1cccc(-c2nc(N3CCOCC3)c3oc4ncccc4c3n2)c1,0.958 ± 0.099,0.741 ± 0.015,0.513 ± 0.045
O=Nc1c(-c2c(O)[nH]c3cc(Br)ccc23)[nH]c2ccccc12 [GSK-3 Inhibitor IX],0.935 ± 0.077,0.779 ± 0.036,0.599 ± 0.044
Cc1nc2cc3nc(-c4cccs4)cnc3cc2n1C,0.894 ± 0.058,0.343 ± 0.04,0.288 ± 0.015
COc1cc2ncnc(N3CCN(C(=O)Nc4ccc(Oc5ccccc5)cc4)CC3)c2cc1OC [PDGF Receptor Tyrosine Kinase Inhibitor III],1.01 ± 0.086,0.736 ± 0.03,0.649 ± 0.029
Fc1ccc(-c2nc3n(c2-c2ccncc2)CCS3)cc1,0.999 ± 0.12,0.845 ± 0.071,0.737 ± 0.058
Cc1ccc([N+](=O)[O-])cc1S(=O)(=O)N(C)/N=C/c1cnc2ccc(Br)cn12 [PI 3-Kα Inhibitor VIII],0.166 ± 0.031,0.763 ± 0.071,0.681 ± 0.044
CNc1cc2c(Nc3cccc(Br)c3)ncnc2cn1,1.04 ± 0.053,0.995 ± 0.043,0.807 ± 0.023
"NCCCn1cc(C2=C(c3c[nH]c4ccccc34)C(=O)NC2=O)c2ccccc21 [Bisindolylmaleimide III, Hydrochloride]",1.06 ± 0.088,0.88 ± 0.058,0.776 ± 0.042
NS(=O)(=O)c1ccc(N=Nc2c(O)[nH]c3ccc(Br)cc23)cc1 [Cdk2 Inhibitor II],1.22 ± 0.2,0.839 ± 0.084,0.825 ± 0.052
"c1ccc2c(-c3ccncc3)c[nH]c2c1 [Rho Kinase Inhibitor III, Rockout]",0.814 ± 0.19,0.833 ± 0.097,0.683 ± 0.029
"O=C1C(=Cc2ccc(O)cc2)C2=Nc3ccccc3C2=C1C1=C2C(=Nc3ccccc32)C(=Cc2ccc(O)cc2)C1=O [Scytonemin, Lyngbya sp.]",0.834 ± 0.054,0.986 ± 0.052,0.821 ± 0.089
O=C1NC(=O)C(c2cn(CCCO)c3ncccc23)=C1c1cnccn1 [GSK-3b Inhibitor XI],1.02 ± 0.054,0.915 ± 0.075,0.757 ± 0.046
COc1ccc(COc2ccc(Cc3cnc(N)nc3N)cc2OC)cc1 [cFMS Receptor Tyrosine Kinase Inhibitor],1.05 ± 0.12,0.789 ± 0.061,0.699 ± 0.007
O=C(O)c1ccc2c3c1cccc3c(=O)n1c3ccccc3nc21,0.961 ± 0.12,0.947 ± 0.051,0.811 ± 0.088
O=c1cc(N2CCOCC2)oc2c1ccc1ccccc12 [DNA-PK Inhibitor II],1 ± 0.061,0.815 ± 0.041,0.754 ± 0.023
"CCC(CO)Nc1nc(NCc2ccccc2)c2ncn(C(C)C)c2n1 [Roscovitine, (S)-Isomer]",1.04 ± 0.054,0.912 ± 0.081,0.729 ± 0.057
"CC[C@@H](CO)Nc1nc(NCc2ccc(-c3ccccn3)cc2)c2ncn(C(C)C)c2n1 [CR8, (S)-Isomer]",0.107 ± 0.035,0.0828 ± 0.015,0.0705 ± 0.018
CCCOc1ccc(/C=C2/SC(=O)NC2=O)cc1 [PIM1/2 Kinase Inhibitor VI],0.916 ± 0.1,0.972 ± 0.031,0.802 ± 0.029
Cc1cc2ncc(-c3ccccc3)nc2cc1C,0.969 ± 0.069,0.836 ± 0.094,0.719 ± 0.05
"CC[C@H](CO)Nc1nc(NCc2ccc(-c3ccccn3)cc2)c2ncn(C(C)C)c2n1 [CR8, (R)-Isomer]",0.297 ± 0.51,0.0971 ± 0.02,0.0846 ± 0.015
O=c1c2ccccc2[nH]c(=S)n1CCN1CCC(=C(c2ccc(F)cc2)c2ccc(F)cc2)CC1 [Diacylglycerol Kinase Inhibitor II],0.995 ± 0.097,0.867 ± 0.094,0.768 ± 0.07
CC(C)n1cnc2c(NCc3ccccc3)nc(NCCCO)nc21 [Bohemine],1.03 ± 0.066,0.9 ± 0.074,0.797 ± 0.029
COc1cc2ncnc(Nc3ccc(O)c(Br)c3)c2cc1OC [JAK3 Inhibitor II],1.01 ± 0.09,0.815 ± 0.037,0.717 ± 0.032
Cc1cc(Nc2nc(-c3ccccc3)nc3ccccc23)n[nH]1 [GSK-3 Inhibitor XIII],1 ± 0.059,0.937 ± 0.041,0.711 ± 0.034
"O=C1Nc2ccc(Cl)cc2/C1=C/c1cc(Cl)c(O)c(Cl)c1 [PKR Inhibitor, Negative Control]",0.968 ± 0.089,0.848 ± 0.072,0.721 ± 0.058
Nc1n[nH]c(N)c1N=Nc1ccc(O)cc1 [Cdk9 Inhibitor II],0.93 ± 0.099,0.839 ± 0.073,0.765 ± 0.035
"Cn1nc2c3c(cccc31)C(=O)c1ccccc1-2 [JNK Inhibitor, Negative Control]",1.02 ± 0.11,0.869 ± 0.083,0.733 ± 0.038
